Among the data in PubChem BioAssay (Tox21) are outcome, Potency and max activation values, retold here.

Where “and” joins values, the source holds several entries; their conditions need not be identical. Identical values can stand only once. Results filed as inconclusive are left out. Some structures have more than one record in an assay (separate samples or runs), and their calls can disagree. Calls of active or inactive are those of the source. Unless noted, the call rests on the fitted dose curve; in most records, active means well fitted curve in the direction sought with a large enough effect in the repeat runs; inconclusive means weak or mixed curves; inactive means no such curve, though single readings can be large; an effect the other way counts as inactive or inconclusive.

Assay [1] is described as follows: Caspase-3/7 induction in HepG2 cells by small molecules, qHTS assay (AID 1346978). Further: nearly all actives have a fitted effect of over 15% in size. The gist of the method:
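Caspase-3/7 induction was measured by Caspase-Glo 3/7 luminescence (30 min, room temperature) after a 17 hr compound exposure of wild-type HepG2 cells seeded at 2,000 per well and pre-incubated 5 hr.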
For orientation: In qHTS, concentration-response curves come from the screen itself.

Assay [2] can be described thus: Caspase-3/7 induction in CHO-K1 cells by small molecules, qHTS cell viability counter screen (AID 1346979). Further: nearly all actives have a fitted effect of over 35% in size. Further: potency means the concentration at half of the fitted maximal effect. In a few lines:
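To flag cytotoxic compounds, treated CHO-K1 wild-type cells were given CellTiter-Fluor at 16hr and read fluorescently after 1hr at 37C; the caspase-3/7 luminescence was measured in these same wells.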

Assay [3] is described as follows: Caspase-3/7 induction in CHO-K1 cells by small molecules, qHTS assay (AID 1346980). Further: nearly all actives have a fitted effect of over 15% in size. The gist of the method:
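Luminescent Caspase-Glo 3/7 read (30min, room temperature) quantified apoptosis induction. Cells were wild-type CHO-K1, treated with compound for 17hr at 37 C and 5% CO2.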

Assay [4] is described as follows: Caspase-3/7 induction in HepG2 cells by small molecules, qHTS cell viability counter screen (AID 1346981). Further: series mostly up to about 92 µM; nearly all actives have a fitted effect of over 30% in size. In a few lines:
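Fluorescence read-out of live-cell protease activity (CellTiter-Fluor) after 1 hr with reagent. This was measured in the same wells as the caspase-3/7 luminescence, on HepG2 cells exposed to DMSO-dissolved compounds for 16 hr at 37 C.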

The target of assay [5] is Nuclear receptor subfamily 1 group I member 2 (Homo sapiens) (UniProt O75469). In words: Human pregnane X receptor (PXR) small molecule agonists, qHTS assay (AID 1346982). Further: nearly all actives have a fitted effect of over 35% in size. Further: potency means the concentration at half of the fitted maximal effect. In a few lines:
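HepG2 PXR-Luc reporter line, 5% charcoal-stripped FBS; 5 hr pre-incubation, compound (DMSO) 24 hr at 37 C/5% CO2; ONE-Glo 30 min RT; luminescence read-out.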

Assay [6] has the same target. In words: CYP3A4 induction through human pregnane X receptor (PXR) by small molecules, qHTS assay (AID 1346984). Further: nearly all actives have a fitted effect of over 40% in size. The gist of the method: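 HepG2-derived DPX-2 line carrying PXR plus a CYP3A4-promoter luciferase reporter; cells plated 5 hr, compound-exposed 24 hr at 37C. CYP3A4 activity probed with 3uM (final) Luciferin-IPA for 3hr, then luciferase read after One-Glo.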

Assay [7] shares this target. Put plainly: Human pregnane X receptor (PXR) activation by small molecules, qHTS assay (AID 1346985). Further: nearly all actives have a fitted effect of over 40% in size. Further: potency means the concentration at half of the fitted maximal effect. In a few lines:
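DPX-2 cells (HepG2 co-transfected with a PXR response element and a CYP3A4-promoter luciferase construct) were seeded at 2,000 per well, rested 5 hr at 37C, then exposed to DMSO-dissolved compounds for 24 hr. Activation was read as luciferase luminescence.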

Assay [8] has as its target Nuclear receptor subfamily 1 group I member 2 (Rattus norvegicus) (UniProt Q9R1A7). Put plainly: Rat pregnane X receptor (rPXR) activation by small molecules, qHTS assay (AID 1346983). Further: nearly all actives have a fitted effect of over 20% in size. Further: potency means the concentration at half of the fitted maximal effect. The conditions noted are these: rPXR luciferase reporter cells, One-Glo luminescence, 24 h; max activation: stronger effect = higher value. The gist of the method:
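Luminescent readout (One-Glo luciferase, 30 min room temperature) followed 24 hr compound treatment at 37 C of rPXR cells plated 2,000 per well and preincubated 5hr; qHTS format with compounds delivered in DMSO.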

The target of assay [9] is Acetylcholinesterase (Homo sapiens) (UniProt P22303). Put plainly: Acetylcholinesterase (AChE) small molecule antagonists: colormetric cell-based qHTS assay (AID 1347395; calls by dose curve; further: nearly all actives have a fitted effect of over 30% in size; further: potency means the concentration at half of the fitted maximal effect). In a few lines:
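Neuroblastoma line SH-SY5Y supplied the enzyme; cells were preincubated with compound for 30 min at 37 C and 5% CO2. Acetylthiocholine with DTNB was then added for 90 min at 37 C, and thiocholine was measured by colour.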

Assay [10] shares this target. Put plainly: Acetylcholinesterase (AChE) small molecule antagonists: enzyme-based qHTS assay (AID 1347397; calls by dose curve; further: nearly all actives have a fitted effect of over 55% in size; further: potency means the concentration at half of the fitted maximal effect). The conditions noted are these: Potency: AChE enzyme activity inhibition. The gist of the method:
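First, recombinant human AChE (50 mU/mL as dispensed) received test compound or DMSO. Second, plates stood 30 min at room temperature. Third, DTNB and acetylthiocholine were added, followed by 10 min at room temperature and colorimetric detection.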
On the % scale 0 is the no-effect control and ±100 the full control effect.

Sequence of Acetylcholinesterase (Homo sapiens) (P22303 whole entry, looked up): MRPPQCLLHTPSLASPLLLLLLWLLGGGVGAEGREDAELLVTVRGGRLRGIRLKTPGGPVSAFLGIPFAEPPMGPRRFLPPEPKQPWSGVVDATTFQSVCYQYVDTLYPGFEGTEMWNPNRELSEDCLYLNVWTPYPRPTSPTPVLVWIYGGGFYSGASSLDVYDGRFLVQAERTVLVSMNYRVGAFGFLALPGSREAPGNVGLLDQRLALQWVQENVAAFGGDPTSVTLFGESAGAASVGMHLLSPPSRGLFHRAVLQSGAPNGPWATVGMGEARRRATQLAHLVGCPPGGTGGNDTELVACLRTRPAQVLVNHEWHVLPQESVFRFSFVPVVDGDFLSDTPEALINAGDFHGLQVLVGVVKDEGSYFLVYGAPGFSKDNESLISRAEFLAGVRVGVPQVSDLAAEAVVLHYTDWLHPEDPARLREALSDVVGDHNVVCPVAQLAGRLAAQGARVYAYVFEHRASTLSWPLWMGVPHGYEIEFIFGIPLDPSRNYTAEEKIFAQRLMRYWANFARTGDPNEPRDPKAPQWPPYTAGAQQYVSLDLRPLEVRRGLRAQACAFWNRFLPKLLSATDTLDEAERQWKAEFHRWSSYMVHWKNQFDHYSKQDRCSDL
Sequence of Nuclear receptor subfamily 1 group I member 2 (Homo sapiens) (O75469 whole entry, looked up): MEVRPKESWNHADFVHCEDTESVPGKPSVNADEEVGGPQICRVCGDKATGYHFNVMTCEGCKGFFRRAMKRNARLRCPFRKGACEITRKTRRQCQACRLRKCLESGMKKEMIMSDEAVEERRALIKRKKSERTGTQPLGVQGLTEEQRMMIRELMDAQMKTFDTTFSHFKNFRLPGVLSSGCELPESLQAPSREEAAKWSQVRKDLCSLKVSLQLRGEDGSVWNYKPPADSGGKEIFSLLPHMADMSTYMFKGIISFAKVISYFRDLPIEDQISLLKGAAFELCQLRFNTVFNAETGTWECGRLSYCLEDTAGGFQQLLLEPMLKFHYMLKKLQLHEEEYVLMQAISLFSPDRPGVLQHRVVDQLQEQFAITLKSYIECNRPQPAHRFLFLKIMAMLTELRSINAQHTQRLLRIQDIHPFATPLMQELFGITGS
Sequence of Nuclear receptor subfamily 1 group I member 2 (Rattus norvegicus) (Q9R1A7 whole entry, looked up): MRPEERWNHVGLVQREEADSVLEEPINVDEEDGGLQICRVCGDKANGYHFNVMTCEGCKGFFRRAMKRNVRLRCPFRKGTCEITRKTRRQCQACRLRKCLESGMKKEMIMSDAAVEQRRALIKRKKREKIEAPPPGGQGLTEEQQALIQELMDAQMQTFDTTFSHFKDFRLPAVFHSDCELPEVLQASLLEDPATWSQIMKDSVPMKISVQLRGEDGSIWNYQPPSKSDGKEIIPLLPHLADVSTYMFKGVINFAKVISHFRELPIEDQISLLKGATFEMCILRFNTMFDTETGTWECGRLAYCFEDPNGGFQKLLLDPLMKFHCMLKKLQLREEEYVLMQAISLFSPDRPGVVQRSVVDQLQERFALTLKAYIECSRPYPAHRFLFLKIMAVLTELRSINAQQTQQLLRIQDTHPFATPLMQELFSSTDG

For `CCCCCCCCCCCCCCCCCC(=O)O`, the call in assay [1] and in assay [3] was inactive. The Potency result in [2], in assay [4], in assay [6] and in assay [7] was “inactive” in each case. For the same compound, the Potency in assay [5] was 30.4 µM (active) and inactive.
Consider `COC(C)(C)CCCC(C)C/C=C/C(C)=C/C(=O)OC(C)C` (stereo unspecified), for which the compound was classed as inactive in [1] and in assay [3]. In addition, the Potency result in [2], in assay [4], in [6], in assay [9] and in assay [10] was “inactive” each time. In addition, the values for the Potency in assay [5] and in assay [7] were 47.8 µM (active) and 11.2 µM (active), respectively. The max activation in assay [8] is -0.367% (inactive).
Consider `C=CC(=O)OCC(CC)CCCC` (stereo unspecified), for which the outcome in assay [1] and in assay [3] was inactive. Moreover, the Potency result in assay [2] and in assay [4] was “inactive” throughout.
In the case of `O=[N+]([O-])c1cc([As](=O)(O)O)ccc1O`, the compound was called inactive in assay [1] and in assay [3]. In addition, the Potency entry in [2], in assay [4], in assay [5], in assay [6], in [7] and in assay [9] was “inactive” each time. Moreover, in assay [10], the Potency entry is “inactive”. In addition, the Potency in assay [8] is 12.6 µM (active).
On to `Nc1ccc([As](=O)(O)O)cc1`, for which the compound was called inactive in assay [1] and in assay [3]. For the same compound, the Potency result in assay [2], in [4], in [5], in assay [6], in assay [7] and in [9] was “inactive” in each case. The Potency entry in assay [10] was “inactive”. For the same compound, the max activation in assay [8] is -1.25% (inactive).
As for `Cc1ccccc1N`, the result in assay [1] and in assay [3] was inactive. Also, the Potency result in assay [2] and in [4] was “inactive” throughout. The Potency entry in [5] is “inactive and 54.5 µM (active)”.
Turning to `Nc1nc(N)nc(NC2CC2)n1`, the outcome in [1] and in [3] was inactive. The Potency entry in [2], in assay [4], in assay [5], in assay [6], in assay [7] and in assay [9] was “inactive” throughout. In [10], the Potency result was “inactive”. For the same compound, the max activation in assay [8] was -4.09% (inactive).
In the case of `CN(C)C(=O)Cl`, the result in assay [1] and in assay [3] was inactive. In addition, the Potency entry in assay [2], in [4], in assay [5], in assay [9] and in assay [10] was “inactive” each time.
Consider `CNC(=O)O/N=C/C(C)(C)SC`, for which the compound was classed as inactive in [1] and in assay [3]. Also, the Potency entry in assay [2] and in [4] was “inactive” throughout. In assay [5], the Potency was 69.2 µM (active) and inactive.
For the compound `Cl[C@H]1OCCO[C@@H]1Cl`, the result in assay [1] and in [3] was inactive. The Potency result in assay [2], in [4], in assay [5], in [9] and in assay [10] was “inactive” throughout.
Regarding `[N-]=[N+]=CC(=O)OC[C@H](N)C(=O)O`, the outcome in assay [1] and in assay [3] was inactive. The Potency result in [2], in [4], in assay [5], in assay [9] and in [10] was “inactive” each time.
In the case of `O=[N+]([O-])c1ccc(Cl)cc1`, the call in assay [1] and in assay [3] was inactive. In addition, the Potency in assay [2] is 48.2 µM (active) and inactive. The Potency entry in assay [4], in assay [5], in assay [9] and in assay [10] was “inactive” throughout.
As to `Cc1cccc(C)c1N`, the outcome in assay [1] and in [3] was inactive. In addition, the Potency entry in assay [2], in assay [4], in assay [5], in [9] and in [10] was “inactive” throughout.
As to `CC12CC1(C)C(=O)N(c1cc(Cl)cc(Cl)c1)C2=O` (stereo unspecified), the compound was classed as inactive in assay [1] and in [3]. The Potency entry in [2], in [4], in assay [9] and in [10] was “inactive” throughout. Also, the Potency in assay [5] is 60.9 µM (active) and 24.3 µM (active).
Consider `CCCOC(=O)c1ccccc1C(=O)OCCC`, for which the outcome in [1] and in [3] was inactive. Further, the Potency result in assay [2], in assay [4], in assay [5], in assay [9] and in [10] was “inactive” in each case.
Turning to `c1ccc2c(c1)CCCC2`, the compound was classed as inactive in assay [1] and in [3]. The Potency entry in assay [2], in [4], in assay [5], in assay [9] and in assay [10] was “inactive” in each case.
Regarding `ClC(Cl)c1ccccc1`, the result in assay [1] and in [3] was inactive. The Potency entry in [2], in assay [4], in [5], in [9] and in [10] was “inactive” throughout.
As for `CNC(=O)O/N=C(\SC)C(=O)N(C)C`, the compound was called inactive in [1] and in [3]. The Potency entry in [2], in [4] and in assay [5] was “inactive” in each case. For the same compound, the Potency was 1.55 µM (active) and 1.42 µM (active) in [9]; 2.45 µM (active) and 2.82 µM (active) in [10].
As to `CC(C)(C)C(=O)CCl`, the result in assay [1] and in assay [3] was inactive. The Potency result in [2], in [4], in assay [5], in assay [9] and in assay [10] was “inactive” each time.
With `COc1nc(NC(C)C)nc(NC(C)C)n1`, the compound was classed as inactive in assay [1] and in assay [3]. Further, the Potency entry in [2], in [4], in assay [9] and in assay [10] was “inactive” throughout. For the same compound, the Potency in assay [5] is 30.7 µM (active) and 54.5 µM (active).
`CCNc1nc(Cl)nc(NC(C)C)n1`: the result in assay [1] and in [3] was inactive. Moreover, the Potency entry in [2], in assay [4], in [9] and in [10] was “inactive” throughout. In addition, in assay [5], the Potency was 67.8 µM (active) and 61.1 µM (active).
With `Nc1cc(Cl)cc(Cl)c1`, the outcome in [1] and in [3] was inactive. The Potency entry in assay [2], in assay [4], in [5], in assay [9] and in [10] was “inactive” in each case.
For `Clc1cnc(Oc2ccc(Oc3ncc(Cl)cc3Cl)cc2)c(Cl)c1`, the compound was classed as inactive in assay [1] and in assay [3]. Besides, the Potency result in [2], in assay [4], in assay [5], in [9] and in assay [10] was “inactive” throughout.
